The panel holds about 83,000 compounds, 20% with a hit somewhere; the sample as a whole holds those more often.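 Percent growth is the endpoint: 0 to 100 indicates growth inhibition (40 means 60% inhibition), 0 means no net growth, and negative values indicate cell death.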 Calls of active or inactive are those of the source. The calls were made as follows: active = growth percent below 10; inactive = the rest.
Key:
Assay in all cases: NCI-60 one-dose screen, 48 h (100 = growth as untreated, 0 = no growth, -100 = all killed)
Settings in all cases: 10 µM unless noted
[1] = test system: SR leukemia
[2] = test system: RPMI-8226 leukemia
[3] = test system: OVCAR-8 ovarian
[4] = test system: OVCAR-5 ovarian
[5] = test system: OVCAR-4 ovarian
[6] = test system: SK-OV-3 ovarian
[7] = test system: IGROV1 ovarian
[8] = test system: OVCAR-3 ovarian
[9] = test system: NCI/ADR-RES ovarian
[10] = test system: T-47D breast
[11] = test system: BT-549 breast
[12] = test system: MDA-MB-435 melanoma
[13] = test system: MCF7 breast
[14] = test system: HCT-116 colon
[15] = test system: HCC-2998 colon
[16] = test system: KM12 colon
[17] = test system: MDA-MB-468 breast

Measured: growth

C=Cn1cc(C(=O)O)c(=O)c2cc(F)c(N3CCN(c4nccc(-c5nccs5)n4)CC3)cc21
active: [1] -35.2% | [2] -24% | [3] 7.65% | [4] -25.6% | [6] -35.8% | [7] -30.3% | [8] -4.52% | [9] -39.5% | [10] -1.23% | [11] -49.1% | [12] -38% | [13] 0.211% | [14] -33.8% | [15] -62.1% | [16] -15% | [17] -61.9%
inactive: [5] 10.7%

Nc1cc2ccccc2c(=O)n1NC(=O)c1ccc(I)cc1
inactive: [1] 88.3% | [2] 98% | [3] 101% | [4] 98.1% | [5] 100% | [6] 91.9% | [7] 106% | [8] 104% | [9] 101% | [10] 101% | [11] 108% | [12] 100% | [13] 93.2% | [14] 98% | [15] 114% | [16] 103% | [17] 98.9%

CNC(=O)c1cccc(NC(=O)c2ccc3c(c2)nnn3/C(C#N)=C/c2ccccn2)c1
inactive: [3] 10% | [4] 19.6% | [5] 40.6% | [6] 83.4% | [9] 84.3% | [12] 11.5% | [16] 55.9%
active: [1] -5.41% | [2] -23.6% | [7] -2.48% | [8] -69.2% | [10] -70.4% | [11] -98.7% | [13] -77.2% | [14] -89% | [15] -92.7% | [17] -85.5%

C=C1CC[C@@H]2[C@]3(C)COC(c4cn[nH]c4-c4ccc(C)cc4)O[C@@H]3CC[C@@]2(C)[C@@H]1C/C=C1/C(=O)OCC1O (some centres undefined)
inactive: [4] 20.4% | [5] 31.9% | [6] 79.9% | [7] 24% | [10] 39.4% | [16] 39.3%
active: [1] -25% | [2] -25.2% | [3] -21.7% | [8] -23.1% | [9] -41.8% | [11] -30.5% | [12] -16.6% | [13] 8.74% | [14] -68.5% | [15] 2.89% | [17] -49.3%

N#Cc1c(-c2ccc(Cl)cc2)nc2n[nH]c(-c3ccc(Cl)cc3)c2c1-c1cccs1
active: [10] 6.48%
inactive: [1] 25.6% | [2] 17.7% | [3] 66.7% | [4] 75.8% | [5] 42.3% | [6] 54.2% | [7] 62% | [8] 63.5% | [9] 61.1% | [11] 55.4% | [12] 60.5% | [13] 44.7% | [14] 35.4% | [15] 69.3% | [16] 42% | [17] 50.8%

Cn1nc(C(F)(F)F)cc1-c1cc(Cl)c(COc2ccc(Cl)cc2)c(-c2ccc(Cl)c(C(F)(F)F)c2)c1O
active: [1] -32.4% | [2] -39.2% | [3] -25.6% | [4] -1.15% | [6] -14.5% | [7] 5.06% | [8] -8.73% | [9] -34.8% | [11] -51.6% | [12] -34.4% | [13] -14.3% | [14] -62.2% | [15] -33.1% | [16] -19.1% | [17] -23.9%
inactive: [5] 13.9% | [10] 13.1%

CCOc1ccc(-c2c(C#N)c(-c3ccc(Cl)cc3)nc3n[nH]c(-c4ccc(Cl)cc4)c23)cc1OC
inactive: [1] 18.8% | [2] 17.3% | [3] 79.3% | [4] 72.2% | [5] 51.2% | [6] 63.4% | [7] 62.9% | [8] 67.5% | [9] 62% | [10] 25.1% | [11] 67.6% | [12] 56.8% | [13] 26.2% | [14] 31.4% | [15] 53.4% | [16] 30.2% | [17] 50.5%

N#Cc1ccc(C(=O)Nn2c(N)cc3ccccc3c2=O)cc1
inactive: [1] 76% | [2] 86.5% | [3] 98.1% | [4] 103% | [5] 97.4% | [6] 85.8% | [7] 92.9% | [8] 105% | [9] 98.3% | [10] 54.3% | [11] 85.4% | [12] 107% | [13] 39.3% | [14] 81.7% | [15] 108% | [16] 103% | [17] 76.4%

COc1ccc2cc([C@H](C)C(=O)N/N=C/c3ccc(Br)cc3)ccc2c1
inactive: [1] 87.3% | [2] 105% | [3] 105% | [4] 100% | [5] 100% | [6] 97.7% | [7] 102% | [8] 114% | [9] 98.2% | [10] 90.3% | [11] 104% | [12] 103% | [13] 90.7% | [14] 103% | [15] 107% | [16] 105% | [17] 100%

COc1ccc(-c2cc(C(=O)NCc3ccccc3)nn2-c2ccc(S(C)(=O)=O)cc2)cc1OC
inactive: [1] 82.3% | [2] 86.9% | [3] 100% | [4] 102% | [5] 94.3% | [6] 105% | [7] 122% | [8] 115% | [9] 107% | [10] 91.1% | [11] 104% | [12] 105% | [13] 95.2% | [14] 102% | [15] 117% | [16] 102% | [17] 100%

O=C(/C=C/c1cccc(OCc2ccc(F)cc2)c1)c1nc2ccccc2[nH]1
active: [1] -44% | [2] -50.4% | [13] 3.5% | [14] -24.9% | [17] 8.37%
inactive: [3] 83.2% | [4] 122% | [5] 62.5% | [6] 92.9% | [7] 93.5% | [8] 68.2% | [9] 72.5% | [10] 22.1% | [11] 16% | [12] 68.8% | [15] 26.6% | [16] 13.6%

O=C(/C=C/c1ccc(-c2ccccc2)cc1)c1nc2ccccc2n1Cc1ccc(Br)cc1
active: [1] 2.11% | [10] 7.98%
inactive: [2] 14.1% | [3] 43.9% | [4] 74.7% | [5] 50% | [6] 85.3% | [7] 63.6% | [8] 45% | [9] 47.1% | [11] 41.7% | [12] 61.9% | [13] 21.3% | [14] 24% | [15] 62.6% | [16] 74.3% | [17] 49.6%

CC(C)c1ccc2c(N)c(C(=O)Nc3ccc(C(F)(F)F)cn3)sc2n1
inactive: [1] 41.9% | [2] 37.9% | [3] 63.8% | [4] 89.9% | [5] 32.4% | [6] 83.9% | [7] 81.2% | [8] 83% | [9] 25% | [10] 23.2% | [11] 42.1% | [12] 54.8% | [13] 36.9% | [14] 47.3% | [15] 96.1% | [16] 57% | [17] 14.8%

COc1ccc(/C=C2\C(=O)Nc3ccc(Cl)cc32)cc1OCc1ccccn1
inactive: [1] 31.4% | [2] 39.5% | [3] 31.6% | [4] 50% | [6] 63.3% | [7] 45.5% | [8] 51.6% | [9] 27.3% | [10] 51.9% | [11] 46.1% | [12] 75.1% | [13] 34.7% | [14] 21.1% | [15] 79.6% | [16] 75.2% | [17] 59%
active: [5] 8.08%

NS(=O)(=O)c1ccc(-n2cc(-c3cccc(NC(=O)c4cc(C(F)(F)F)cc(C(F)(F)F)c4)c3)nn2)cc1
inactive: [1] 47.4% | [2] 90% | [3] 40.7% | [4] 70.5% | [5] 85.9% | [6] 68.4% | [7] 63.1% | [8] 78.5% | [9] 81.6% | [10] 60.3% | [11] 98.7% | [12] 87.8% | [13] 59.6% | [14] 46.7% | [15] 65.3% | [16] 21.9% | [17] 55.1%

O=C(N/N=C/c1ccc(-c2ccc(O)cc2)s1)c1[nH]c2ccc(Br)cc2c1-c1ccccc1
inactive: [3] 25.1% | [4] 18.7% | [5] 20.3% | [6] 31.6% | [7] 12.9% | [8] 21.4% | [10] 12.4%
active: [1] -22.4% | [2] -8.25% | [9] -27.4% | [11] -12.1% | [12] 2.37% | [13] 6.81% | [14] 1.35% | [15] 7.81% | [16] 7.71% | [17] 5.96%

CCN(CC)C(=O)N/C(N)=N/c1nc2ccccc2s1
inactive: [1] 32% | [2] 31.5% | [3] 55.5% | [4] 72.4% | [5] 22.2% | [6] 71.9% | [7] 72.1% | [8] 68.2% | [9] 23.3% | [10] 12.6% | [11] 16.5% | [12] 37.5% | [13] 37.6% | [14] 43.4% | [15] 88.2% | [16] 73.9%
active: [17] 5.79%
